Measurements published in PubChem BioAssay (NCI).
Compounds without any hit were thinned out: in the full panel of roughly 83,000, 20% have a hit.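 Growth was measured after 48 h exposure to one concentration of compound in 96-well plates. Values under 10 count as active.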 Active and inactive are the calls of the source.

What was measured:
Assay in all cases: NCI-60 one-dose screen, 48 h (100 = growth as untreated, 0 = no growth, -100 = all killed)
HT29 colon = details: 10 µM unless noted
SNB-75 CNS = details: 10 µM unless noted
SNB-19 CNS = details: 10 µM unless noted
U251 CNS = details: 10 µM unless noted
PC-3 prostate = details: 10 µM unless noted
SK-MEL-5 melanoma = details: 10 µM unless noted
UACC-62 melanoma = details: 10 µM unless noted
LOX IMVI melanoma = details: 10 µM unless noted
SK-MEL-28 melanoma = details: 10 µM
SK-MEL-2 melanoma = details: 10 µM unless noted

Measured: growth

COc1ccc(Cn2c(Br)c3c(c2-c2cc(OC)c(OC)c(OC)c2)CCc2sc(NC(=O)c4ccc(OC)cc4)nc2-3)cc1
inactive: HT29 colon 101% | SNB-75 CNS 82.4% | SNB-19 CNS 98.5% | U251 CNS 98.6% | PC-3 prostate 84.2% | SK-MEL-5 melanoma 86.7% | UACC-62 melanoma 94.9% | LOX IMVI melanoma 92.5% | SK-MEL-28 melanoma 105% | SK-MEL-2 melanoma 96.7%

COc1ccc(/C=C/C(=O)c2ccc3cc(OC)c(OC)cc3c2)cc1OC
active: HT29 colon 6.78% | LOX IMVI melanoma 6.59%
inactive: SNB-75 CNS 49.7% | SNB-19 CNS 71.9% | U251 CNS 22.8% | PC-3 prostate 42% | SK-MEL-5 melanoma 36.7% | UACC-62 melanoma 57.6% | SK-MEL-28 melanoma 96.3% | SK-MEL-2 melanoma 83.6%

COc1c(B(O)O)cccc1-c1nc2ccc3[nH]ncc3c2c2c1C1CCC2C1 (stereo not given)
inactive: HT29 colon 71.9% | SNB-19 CNS 74% | U251 CNS 66.4% | PC-3 prostate 76.9% | SK-MEL-5 melanoma 75.7% | UACC-62 melanoma 70.3% | LOX IMVI melanoma 52% | SK-MEL-28 melanoma 104% | SK-MEL-2 melanoma 80.8%
active: SNB-75 CNS 2.23%

O=C1C(=O)c2c(ccc3ccccc23)-c2ccccc21
inactive: HT29 colon 61.5% | SNB-75 CNS 26.2% | SNB-19 CNS 18.9%
active: U251 CNS 1.64% | PC-3 prostate 5.79% | SK-MEL-5 melanoma -69.9% | UACC-62 melanoma -25.2% | LOX IMVI melanoma -33.2% | SK-MEL-28 melanoma 3.64% | SK-MEL-2 melanoma -68.8%

O=c1cc(-c2ccccc2)oc2cc(OCc3cn(Cc4ccc(F)cc4)nn3)cc(OCc3cn(Cc4ccc(F)cc4)nn3)c12
active: SNB-75 CNS 6.29%
inactive: HT29 colon 35.1% | SNB-19 CNS 12.1% | U251 CNS 10.5% | PC-3 prostate 36% | SK-MEL-5 melanoma 17.1% | UACC-62 melanoma 30% | LOX IMVI melanoma 34.8% | SK-MEL-28 melanoma 29.9% | SK-MEL-2 melanoma 48.8%

CCN1C(=O)N(CC)C2Nn3c(s/c(=C4\C(=O)N(C(C)C)c5ccccc54)c3=O)=NC21 (stereo not given)
inactive: HT29 colon 11.6% | SNB-75 CNS 60.2% | SNB-19 CNS 46.4% | U251 CNS 28.1% | PC-3 prostate 26.3% | SK-MEL-5 melanoma 41.4% | UACC-62 melanoma 36.4% | LOX IMVI melanoma 40.6% | SK-MEL-28 melanoma 55.1% | SK-MEL-2 melanoma 72.9%

O=c1oc2ccc(F)cc2c(=O)n1-c1ccc(I)cc1F
active: SNB-75 CNS -15.3% | U251 CNS 0.481% | PC-3 prostate -2.68% | SK-MEL-5 melanoma -84.1% | UACC-62 melanoma -16.4% | SK-MEL-2 melanoma -19.7%
inactive: HT29 colon 46.2% | SNB-19 CNS 15.6% | LOX IMVI melanoma 10.7% | SK-MEL-28 melanoma 12.3%

c1ccc(-c2ccc(-c3nc4ccccc4[nH]3)cc2)cc1
inactive: HT29 colon 52.9% | SNB-75 CNS 55.4% | SNB-19 CNS 106% | U251 CNS 90.6% | PC-3 prostate 76.8% | SK-MEL-5 melanoma 100% | UACC-62 melanoma 103% | LOX IMVI melanoma 84.1% | SK-MEL-28 melanoma 93.2% | SK-MEL-2 melanoma 101%

CNCCNc1nc2ccccc2c2c(=O)c3cccc(C)c3sc12
inactive: SNB-75 CNS 38.4% | SNB-19 CNS 53.2% | U251 CNS 25.4% | PC-3 prostate 41.4% | SK-MEL-5 melanoma 46.3% | UACC-62 melanoma 42% | SK-MEL-2 melanoma 91.4%
active: HT29 colon -25.6% | LOX IMVI melanoma -85.6% | SK-MEL-28 melanoma -60.1%

O=C(N/N=C/c1ccccc1Cl)C(=O)Nc1cccc(C(F)(F)F)c1
inactive: HT29 colon 97.4% | SNB-75 CNS 116% | SNB-19 CNS 94.1% | U251 CNS 96.9% | PC-3 prostate 106% | SK-MEL-5 melanoma 96.6% | UACC-62 melanoma 91.2% | LOX IMVI melanoma 94.9% | SK-MEL-28 melanoma 113% | SK-MEL-2 melanoma 113%

c1ccc2cc3c(Nc4ccc(N5CCOCC5)cc4)ccnc3cc2c1
inactive: HT29 colon 98.1% | SNB-75 CNS 101% | SNB-19 CNS 94.3% | U251 CNS 94.7% | PC-3 prostate 81.8% | SK-MEL-5 melanoma 89.6% | UACC-62 melanoma 95.6% | LOX IMVI melanoma 96.6% | SK-MEL-28 melanoma 111% | SK-MEL-2 melanoma 101%

COc1ccc(C2Nc3ncnc(N)c3N=C3c4ccccc4C(=O)C32)cc1 (stereo not given)
inactive: HT29 colon 98.2% | SNB-75 CNS 71.5% | SNB-19 CNS 82.2% | U251 CNS 90.9% | PC-3 prostate 78% | SK-MEL-5 melanoma 95.6% | UACC-62 melanoma 117% | LOX IMVI melanoma 92.8% | SK-MEL-28 melanoma 113% | SK-MEL-2 melanoma 88.5%

CCOc1cc(Cl)c(C(C)NC(=O)c2cccc(OC)c2)cc1OCC (stereo not given)
inactive: SNB-19 CNS 84.2% | U251 CNS 22.5% | SK-MEL-2 melanoma 34.9%
active: HT29 colon -39.4% | SNB-75 CNS 7.33% | PC-3 prostate 6.15% | SK-MEL-5 melanoma -96.8% | UACC-62 melanoma -76% | LOX IMVI melanoma -68.9% | SK-MEL-28 melanoma -44.6%
